# This excerpt belongs to a sample that is enriched for hits.
# Dicer processing: inhibitors of human Dicer processing of pre-microRNA; AID 1347074; z-score at 25 µM; cat-ELCCA pre-miR-21 Dicer processing, chemiluminescence; stronger effect = higher value; Q9UPY3; 47,000 compounds, 6% hits; in the data active = z-score above about 3, passing the limit was not always enough;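 note: plate controls were vehicle for no effect and no enzyme for full effect; higher signal means more uncleaved substrate so more Dicer inhibition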
# The depositor's hits bear a star.
SMILES,Dicer processing
CCN(CC)C(=O)/C(C#N)=C/c1cc(O)c(O)c([N+](=O)[O-])c1,3.8*
CC(C)(C)NS(=O)(=O)c1sc(Br)cc1Br,0.97
c1ccc(Nc2nc(Nc3ccccc3)nc(N3CCOCC3)n2)cc1,2.5
O=C(NCCCn1ccnc1)c1ccc2c(c1)OCO2,-0.26
C/C(=N\NC(=S)NCC(C)(C)C)c1cc(F)ccc1O,0.16
O=C1OC(c2ccc(Cl)cc2)=N/C1=C/c1cccc([N+](=O)[O-])c1,3.6*
CSc1sc(-c2nc(C)cs2)c(C)c1-c1ccnc(SCc2ccc(Cl)cc2)n1,-0.73
Cc1nc2c(cnn2-c2ccccc2)c(=O)n1/N=C/c1cccs1,2
Cc1ccc(-c2noc(COc3ccc(Cl)cc3C)n2)cc1,5.7*
COc1ccc(NC(=O)c2cnn3c2NC(c2cccs2)CC3C(F)(F)F)cc1OC (centres undefined),1.4
CCSCCOC(=O)C1=C(C)NC2=C(C(=O)CC(c3ccccc3)C2)C1c1ccc(N(C)C)cc1 (centres undefined),1.6
O=C(CC1(O)C(=O)N(CCc2ccccc2)c2ccc(Cl)cc21)c1cccs1 (centres undefined),4.2*
Cc1ccc(NC(=O)CSc2nnnn2-c2ccccc2)cc1C#N,1.5
Cc1ccc(OCCN2C(=O)C(=O)c3cc(C)ccc32)cc1,3.1*
COc1ccc(-c2nc3c4c5c(sc4ncn3n2)CCCC5)cc1,0.04
CCCc1ccc(-c2nc(CS(=O)(=O)C(C)(C)C)no2)cc1,-1.1
C=CCn1c(N)c(C(=O)NCC)sc1=S,2
CCOc1nc2ccccc2nc1OCC,0.29
CCOc1nc(-c2ccc(C)cc2)ccc1-c1noc(C(C)C)n1,0.58
COc1cccc(C(c2c[nH]c3ccccc23)c2c[nH]c3ccccc23)c1,0.33
O=C1CC(c2ccco2)CC2=C1C(c1ccccc1)n1nc(C(F)(F)F)nc1N2 (centres undefined),0.25
O=C(Cn1nnc2sc3c(c2c1=O)CCCC3)Nc1ccc(Cl)cc1,-0.06
COc1ccccc1OCCSc1nnc2[nH]c(=O)cc(N)n12,1.9
O=C(CC1(O)C(=O)Nc2ccc(Cl)cc21)c1ccc(Cl)cc1 (centres undefined),-0.72
CCOC(=O)C1(CC)CC(C)(c2csc(Nc3ccccc3Cl)n2)OC1=O (centres undefined),0.36
SMILES,Dicer processing
N/C(=N\S(=O)(=O)c1ccc(Cl)cc1)N1CCSCC1,3.6*
O=C(Nc1ccc(Cl)cc1)c1cc2n(n1)C(C(F)(F)F)CC(c1ccco1)N2 (centres undefined),1.4
Cn1nc(-c2ccc(Cl)cc2)cc1NS(=O)(=O)c1ccc(F)cc1,0.12
COc1ccc(CNc2nc3ccccc3n2CCN2CCOCC2)c(OC)c1,3.5*
O=C(CC1(O)C(=O)Nc2ccccc21)c1cccc2ccccc12 (centres undefined),5.2*
COCCCNC(=O)c1nc2ccccc2c(=O)n1NC(=O)c1c(F)cccc1F,0.11
Nc1nc(-c2ccc(Cl)cc2)nn1S(=O)(=O)c1ccccc1,1.8
Cc1nn(-c2ccccc2)nc1C(=O)Nc1cccnc1Oc1ncnc2cc(Cl)ccc12,1.2
Cc1c(C)c(C)c(S(=O)(=O)Oc2cc(Cl)cc(Cl)c2)c(C)c1C,-0.02
CC1=C(C#N)C(c2ccccc2OC(C)C)C2=C(CC(c3ccccc3)CC2=O)N1 (centres undefined),1.6
COCCOC(=O)C1=C(C)Nc2nc3ccccc3n2C1c1ccc(C(C)C)cc1 (centres undefined),1.8
O=C(COc1ccc(Cl)cc1)Nc1ccc(Cl)cn1,0.71
S=C(NC1CCCCC1)C(=S)NC1CCCCC1,-1.1
Cc1oc(-c2ccc(Cl)cc2)cc1C(=O)/C(C#N)=C/Nc1ncccn1,10
O=C1CCc2cc(C(=O)CSc3ccccc3)ccc2N1,-1.6
Nc1ccc(-c2nc3ccccc3o2)cc1,1.6
CC1CCCC(C)N1C(=O)Cn1cc(C(=O)C2CC2)c2ccccc21 (centres undefined),1.9
N#C/C(=N\OC(=O)c1ccc(C(F)(F)F)cc1)S(=O)(=O)c1cccs1,5.5*
Fc1ccccc1Nc1nc(-c2ccccn2)cs1,1.7
C=C(C)Cc1c(C)nc(SC)[nH]c1=O,0.94
N#Cc1c(C(F)(F)F)cc(-c2ccccc2)nc1SCC(N)=O,0.19
CC(=O)c1ccccc1C(=O)c1ccccc1,-1.2
CC1CN(c2ncnc3scc(-c4ccccc4)c23)CC(C)O1 (centres undefined),-1
O=C(O)c1ccccc1-c1c2ccc3cc(O)ccc3c2oc2c1ccc1cc(=O)ccc12,4.3*
O=C(Nc1n[nH]c(-c2ccccc2)c1Br)c1ccc(Cl)cc1,-0.87
SMILES,Dicer processing
C=CCNC(=S)NNC(=O)c1sc2nc(C)cc(C)c2c1N,4.2*
CSc1nc(C)nc(N/C=C2\C(=O)c3sccc3N(C)S2(=O)=O)n1,-1.1
CC1=C(C(=O)OC2CCCC2)C(c2ccccc2)C2=C(CC(c3ccccc3)CC2=O)N1 (centres undefined),3.1*
CC1/C=C/C=C/CC/C=C/C=C/C=C/C=C/C(O[C@@H]2O[C@H](C)[C@@H](O)[C@H](N)[C@@H]2O)CC(O)C(C(=O)O)C(O)CC(=O)CC(O)C(O)CCC(O)CC(O)CC(O)CC(=O)OC(C)C(C)C1O (some centres undefined),0.25
Cn1nc(-c2ccc(S(=O)(=O)NCC(=O)NNS(=O)(=O)c3ccc(Cl)cc3)s2)cc1C(F)(F)F,0.13
Cc1cccc(N2C(=O)CC(Sc3ccccc3C(=O)O)C2=O)c1C (centres undefined),0.87
Cc1ccc(Nc2nc(C3(C)CC(C(C)C)C(=O)O3)cs2)cc1 (centres undefined),-0.38
O=C(CSc1nc2c(Cl)cc(Cl)cc2s1)Nc1ccc(Cl)cc1,-0.89

# Bioassay records: PubChem BioAssay, Center for Chemical Genomics, University of Michigan
